A short description of test [1]: qHTS assay to identify small molecule antagonists of the thyroid receptor (TR) signaling pathway - cell viability counter screen (AID 743064). Note: nearly all actives have a fitted effect of over 50% in size. Put shortly:
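In rat pituitary GH3.TRE-Luc reporter cells co-exposed to compound and 1 nM T3 for 23.5 h, cytotoxicity was assessed with CellTiter-Fluor in the same wells, read by fluorescence.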
A general note: In qHTS, concentration-response curves come from the screen itself.

Test [2] deals with Estrogen receptor (Homo sapiens) (UniProt P03372). Briefly: qHTS assay to identify small molecule antagonists of the estrogen receptor alpha (ER-alpha) signaling pathway (AID 743069; active = well fitted curve in the direction sought with a large enough effect in the signal ratio in the repeat runs, not every such curve was filed as active; the % refers to the signal ratio). Put shortly:
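Beta-lactamase FRET fluorescence is read after 2 hr at room temperature with LiveBLAzer B/G substrate. Before that, ER-alpha-bla HEK293 cells sit 4 hr after plating, then receive compound plus 17beta-estradiol and incubate 18 hr at 37C.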

Test [3] in a line: qHTS assay to identify small molecule antagonists of the estrogen receptor alpha (ER-alpha) signaling pathway - cell viability counter screen (AID 743074; calls by dose curve;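 note: HEK293 cells carrying ER-alpha-UAS-bla reporter stimulated with 17beta-estradiol; nearly all actives have a fitted effect of over 45% in size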; note: potency is the fitted concentration of half-maximal effect).
Test [4] concerns the target Estrogen receptor (Homo sapiens) (UniProt P03372). Briefly: qHTS assay to identify small molecule agonists of the estrogen receptor alpha (ER-alpha) signaling pathway (AID 743075; calls by dose curve;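 note: HEK293 GripTite cells with ER-alpha and UAS-driven beta-lactamase reporter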).
Test [5] shares this target. Briefly: qHTS assay to identify small molecule agonists of the estrogen receptor alpha (ER-alpha) signaling pathway using the BG1 cell line (AID 743079). Note: nearly all actives have a fitted effect of over 20% in size. The note with it: BG1Luc4E2 cells, ERE-luciferase agonist, 22 h; activation: at 70.3 µM (top of the series).
Test [6] is described as follows: qHTS assay to identify small molecule antagonists of the estrogen receptor alpha (ER-alpha) signaling pathway using the BG1 cell line (AID 743080; calls by dose curve;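 note: BG1 cells stimulated with 17beta-estradiol alongside compound; nearly all actives have a fitted effect of over 25% in size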; note: potency is the fitted concentration of half-maximal effect). Put shortly: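 Quantitative HTS on the Tox21 10K library: BG1 cells with endogenous ER-alpha and ERE-luciferase reporter, 17beta-estradiol stimulation, 21.5 h compound exposure, luminescence endpoint with parallel fluorescence cytotoxicity counter-read.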

Test [7] in a line: qHTS assay to identify small molecule antagonists of the estrogen receptor alpha (ER-alpha) signaling pathway using the BG1 cell line - cell viability counter screen (AID 743081).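 Note: compound given together with 17beta-estradiol as the ER stimulus; nearly all actives have a fitted effect of over 45% in size.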
For the next test, the target named is Aromatase (Homo sapiens) (UniProt P11511). Briefly: qHTS assay to identify aromatase inhibitors (AID 743083). Note: nearly all actives have a fitted effect of over 55% in size.
The nature of test [8]: qHTS assay to identify aromatase inhibitors - cell viability counter screen (AID 743084).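 Note: cells stimulated with testosterone during compound exposure; nearly all actives have a fitted effect of over 55% in size.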
Test [9] deals with Aryl hydrocarbon receptor (Homo sapiens) (UniProt P35869). Briefly: qHTS assay to identify small molecule that activate the aryl hydrocarbon receptor (AhR) signaling pathway (AID 743085).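 For activation: HG2L7.5c1 human HepG2 liver cells with stably integrated DRE-driven firefly reporter.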 Note: nearly all actives have a fitted effect of over 15% in size. Note: potency is the fitted concentration of half-maximal effect. Put shortly:
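AhR agonist activity is inferred from enhanced light output of a DRE-controlled firefly luciferase reporter in HepG2 cells, measured with ONE-Glo following 24 h treatment at 37C.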

Test [10] can be described thus: qHTS assay to identify small molecule that activate the aryl hydrocarbon receptor (AhR) signaling pathway - cell viability counter screen (AID 743086).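 Note: HepG2 liver cells carrying the AhR DRE luciferase reporter; nearly all actives have a fitted effect of over 45% in size.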 Put shortly: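 HepG2-AhR-luc (HG2L7.5c1) cells, 4000/well, treated 24 h at 37 C with compound; viability measured as CellTiter-Fluor fluorescence after 30 min in the same wells as the luciferase read.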
The target in test [11] is Peroxisome proliferator-activated receptor gamma (Homo sapiens) (UniProt P37231). Briefly: qHTS assay to identify small molecule agonists of the peroxisome proliferator-activated receptor gamma (PPARg) signaling pathway (AID 743094; active = well fitted activation curve with a large enough effect in the signal ratio in the repeat runs, not every such curve was filed as active; the % refers to the signal ratio). Put shortly:
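Cell-based bla reporter, HEK293H background, PPARg-driven UAS. Pre-incubation 5 h, 37C, 5% CO2. Compound 17 h, 37C. Substrate 1 h RT; fluorescence.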

Test [12] has the same target. Briefly: qHTS assay to identify small molecule antagonists of the peroxisome proliferator-activated receptor gamma (PPARg) signaling pathway (AID 743191; calls by dose curve; note: nearly all actives have a fitted effect of over 30% in size). Summed up: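 GeneBLAzer PPARg UAS-bla HEK293H cells, 5 h post-plating, exposed to compounds 17 h at 37C. LiveBLAzer B/G FRET substrate added for 1 h at room temperature; beta-lactamase reporter read by fluorescence intensity.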

Test [13] in a line: qHTS assay to identify small molecule antagonists of the peroxisome proliferator-activated receptor gamma (PPARg) signaling pathway - cell viability counter screen (AID 743194). Note: nearly all actives have a fitted effect of over 55% in size. Note: potency is the fitted concentration of half-maximal effect. Put shortly:
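Cytotoxicity counter screen in PPARg-bla HEK293H cells, same wells as reporter assay. Compounds plus 50 nM rosiglitazone (final) for 17 h at 37 C, then viability read by CellTiter-Glo luminescence.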

A short description of test [14]: qHTS assay for small molecule activators of the heat shock response signaling pathway (AID 743210; active = well fitted activation curve with a large enough effect in the signal ratio in the repeat runs, with a control signal flat, not every such curve was filed as active; the % refers to the signal ratio). Summed up: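 Beta-lactamase reporter read-out: FRET substrate fluorescence after 2.5 h at RT, following 5 h compound treatment at 37 C of HeLa cells carrying HSE-driven bla reporter; quantitative HTS format.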
Test [15] in a line: qHTS assay for small molecule agonists of the antioxidant response element (ARE) signaling pathway (AID 743202; active = well fitted activation curve with a large enough effect in the signal ratio in the repeat runs, not every such curve was filed as active; the % refers to the signal ratio; note: potency is the fitted concentration of half-maximal effect). Summed up:
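HepG2 ARE-bla reporter line, 2,000 cells/well; 5 h preincubation 37 C/5% CO2; compound (DMSO) 16 h 37 C; B/G FRET substrate 2 h RT; fluorescence intensity.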

A short description of test [16]: qHTS assay for small molecule agonists of the antioxidant response element (ARE) signaling pathway - cell viability counter screen (AID 743203; calls by dose curve; note: nearly all actives have a fitted effect of over 55% in size). Summed up:
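Measured in the same wells as the beta-lactamase ARE reporter, this read-out is CellTiter-Glo luminescence from HepG2 ARE-bla cells given compounds for 16 hrs.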

The nature of test [17]: qHTS assay for small molecule activators of the heat shock response signaling pathway - cell viability counter screen (AID 743209). Note: nearly all actives have a fitted effect of over 50% in size. Put shortly:
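Same-well multiplex: after 2.5 h room-temperature incubation with LiveBLAzer B/G substrate and fluorescence reading, CellTiter-Glo reagent was added to HSE-bla HeLa cells that had received compound for 5 h at 37 C; luminescence read after 30 min.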

For test [18], the system named is thyroid hormone receptor (rat, GH3 cells). Briefly: qHTS assay to identify small molecule agonists of the thyroid receptor (TR) signaling pathway (AID 743066; calls by dose curve).

Results filed as inconclusive are left out. The source made the active and inactive calls. Unless noted, calls come from the whole dose curve; as a rule, active = well fitted curve in the direction sought with a large enough effect in the repeat runs; inconclusive = weak or mixed curves; inactive = no such curve, though single readings can be large; an effect the other way counts as inactive or inconclusive.

Chain of Aromatase (Homo sapiens) (P11511 whole entry, looked up): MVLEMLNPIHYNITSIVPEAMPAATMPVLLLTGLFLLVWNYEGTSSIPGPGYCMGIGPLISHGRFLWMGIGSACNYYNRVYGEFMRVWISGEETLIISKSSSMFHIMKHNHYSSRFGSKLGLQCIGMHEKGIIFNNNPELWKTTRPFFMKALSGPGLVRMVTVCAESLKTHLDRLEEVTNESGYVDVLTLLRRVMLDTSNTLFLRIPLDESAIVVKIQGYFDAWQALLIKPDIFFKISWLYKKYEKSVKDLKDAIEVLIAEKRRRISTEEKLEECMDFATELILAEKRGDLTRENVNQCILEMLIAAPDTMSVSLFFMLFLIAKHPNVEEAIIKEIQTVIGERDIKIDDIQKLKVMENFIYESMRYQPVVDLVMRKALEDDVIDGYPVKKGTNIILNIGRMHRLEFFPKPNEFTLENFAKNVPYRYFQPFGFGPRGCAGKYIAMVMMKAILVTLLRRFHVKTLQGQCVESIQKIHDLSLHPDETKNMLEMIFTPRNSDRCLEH
Chain of Estrogen receptor (Homo sapiens) (P03372 whole entry, looked up): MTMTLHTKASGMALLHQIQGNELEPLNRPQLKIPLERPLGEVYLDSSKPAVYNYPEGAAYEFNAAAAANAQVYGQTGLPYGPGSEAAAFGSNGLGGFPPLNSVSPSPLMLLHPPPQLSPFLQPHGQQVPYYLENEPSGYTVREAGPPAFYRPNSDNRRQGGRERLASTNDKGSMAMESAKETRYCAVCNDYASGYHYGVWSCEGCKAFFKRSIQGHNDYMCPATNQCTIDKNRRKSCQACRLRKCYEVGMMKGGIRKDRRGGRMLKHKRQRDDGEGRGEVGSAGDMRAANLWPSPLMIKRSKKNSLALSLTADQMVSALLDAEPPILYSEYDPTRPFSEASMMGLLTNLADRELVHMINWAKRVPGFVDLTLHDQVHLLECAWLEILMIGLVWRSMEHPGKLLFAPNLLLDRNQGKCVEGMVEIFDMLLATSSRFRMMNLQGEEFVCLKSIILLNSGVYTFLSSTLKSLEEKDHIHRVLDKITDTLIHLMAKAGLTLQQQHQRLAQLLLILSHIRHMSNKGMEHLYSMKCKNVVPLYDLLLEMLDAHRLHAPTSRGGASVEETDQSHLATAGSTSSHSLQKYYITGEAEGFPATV
Chain of Aryl hydrocarbon receptor (Homo sapiens) (P35869 whole entry, looked up): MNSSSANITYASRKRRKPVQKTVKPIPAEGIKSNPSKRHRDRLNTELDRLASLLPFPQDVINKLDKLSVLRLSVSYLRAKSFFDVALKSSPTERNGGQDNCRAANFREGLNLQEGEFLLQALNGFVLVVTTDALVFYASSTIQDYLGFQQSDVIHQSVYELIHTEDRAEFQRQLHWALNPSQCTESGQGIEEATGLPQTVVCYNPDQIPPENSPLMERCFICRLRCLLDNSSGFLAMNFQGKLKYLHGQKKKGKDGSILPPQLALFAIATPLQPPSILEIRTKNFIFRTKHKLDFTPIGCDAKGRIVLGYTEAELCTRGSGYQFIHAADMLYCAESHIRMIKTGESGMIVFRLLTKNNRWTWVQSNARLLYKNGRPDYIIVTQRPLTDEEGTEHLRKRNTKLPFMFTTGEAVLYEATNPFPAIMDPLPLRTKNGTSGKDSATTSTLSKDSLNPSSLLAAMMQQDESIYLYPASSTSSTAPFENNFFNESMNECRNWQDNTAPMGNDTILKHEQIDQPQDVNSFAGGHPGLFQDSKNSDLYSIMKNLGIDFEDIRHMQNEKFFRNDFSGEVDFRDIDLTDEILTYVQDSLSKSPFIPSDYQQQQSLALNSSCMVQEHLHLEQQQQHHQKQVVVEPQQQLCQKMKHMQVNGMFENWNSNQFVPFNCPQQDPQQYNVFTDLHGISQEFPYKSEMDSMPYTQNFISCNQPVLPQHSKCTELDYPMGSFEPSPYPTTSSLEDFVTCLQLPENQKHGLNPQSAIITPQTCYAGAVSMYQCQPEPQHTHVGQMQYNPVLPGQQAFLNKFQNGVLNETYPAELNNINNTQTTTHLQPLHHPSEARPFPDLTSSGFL
Chain of Peroxisome proliferator-activated receptor gamma (Homo sapiens) (P37231 whole entry, looked up): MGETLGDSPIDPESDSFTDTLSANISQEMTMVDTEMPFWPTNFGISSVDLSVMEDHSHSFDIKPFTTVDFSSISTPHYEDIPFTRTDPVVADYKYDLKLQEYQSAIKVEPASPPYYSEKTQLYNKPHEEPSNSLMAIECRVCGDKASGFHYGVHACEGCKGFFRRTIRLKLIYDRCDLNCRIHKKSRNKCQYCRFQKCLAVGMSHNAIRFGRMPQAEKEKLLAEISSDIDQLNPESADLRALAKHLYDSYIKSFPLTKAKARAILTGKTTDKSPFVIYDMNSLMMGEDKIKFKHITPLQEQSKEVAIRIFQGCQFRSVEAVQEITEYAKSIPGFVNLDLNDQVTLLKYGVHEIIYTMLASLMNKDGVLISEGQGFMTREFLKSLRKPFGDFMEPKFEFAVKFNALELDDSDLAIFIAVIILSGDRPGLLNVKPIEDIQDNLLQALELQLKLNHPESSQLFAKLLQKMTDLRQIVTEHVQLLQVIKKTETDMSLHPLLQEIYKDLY

Take `O=C(O)C[C@H](NC(=O)OCc1ccccc1)C(=O)O`: the Potency entry in test [1], in test [2], in [3], in test [4], in [5] and in test [6] was “inactive” each time. Further, the Potency entry (in test [7]; with Aromatase (Homo sapiens); in test [8]; in [9]; in test [10]; in test [11]) was “inactive” in each case. Besides, the Potency entry in test [12], in test [13] and in test [14] was “inactive” each time.
Regarding `CC(=O)c1cc2ccccc2s1`, the Potency result in test [15], in test [16], in test [17] and in test [14] was “inactive” in each case.
`CCc1ccccc1`: the Potency entry (in test [3]; in test [4]; in [5]; in [7]; in the test with Aromatase (Homo sapiens); in test [8]) was “inactive” throughout. Also, the Potency result in test [9], in [10], in [11], in [12], in test [13] and in test [15] was “inactive” in each case. Besides, the Potency entry in [16] and in test [14] was “inactive” in each case.
`CCOC(=O)/C=C/C(=O)OCC`: the Potency result (in [3]; in [4]; in [5]; in test [7]; with Aromatase (Homo sapiens); in [8]) was “inactive” in each case. The Potency entry in test [9], in test [10], in [11], in test [12], in test [13] and in test [16] was “inactive” in each case. The Potency result in test [17] and in test [14] was “inactive” each time.
With `OC1(c2ccccc2)CCNCC1`, the Potency entry in test [12], in test [13], in test [15], in test [16], in test [17] and in [14] was “inactive” throughout.
With `CNC(=O)c1cnn(-c2nc(N)c3ncn([C@@H]4O[C@H](CO)[C@@H](O)[C@H]4O)c3n2)c1`, the Potency entry in test [13], in [15], in test [16], in test [17] and in [14] was “inactive” throughout.
As for `C=C/C(C)=C/C/C=C(\C)CCC=C(C)C`, the call in test [18] was inactive. Also, the Potency entry (in test [2]; in test [3]; in [4]; in test [5]; in test [7]; with Aromatase (Homo sapiens)) was “inactive” each time. In addition, the Potency result in test [9], in [10] and in test [13] was “inactive” each time. Moreover, in [15], the Potency is 54.5 µM (active).
Consider `O=C1C(=O)c2ccccc2C(O)=C1C1CCC(c2ccc(Cl)cc2)CC1` (stereo unspecified), for which the result in test [18] was inactive. In addition, the Potency in test [3] was 2.04 µM (active); in test [9], 4.03 µM (active); in test [15] it was 6.68 µM (active). The Potency entry (in test [4]; in test [5]; in test [7]; with Aromatase (Homo sapiens); in test [8]; in [10]) was “inactive” throughout. The Potency result in test [11] and in [17] was “inactive” throughout.
`C[C@H]1C[C@H](O)c2ccsc2S1(=O)=O`: the Potency entry in test [13], in [15], in test [16], in test [17] and in test [14] was “inactive” throughout.
For `O=C(CCCN1CC=C(n2c(=O)[nH]c3ccccc32)CC1)c1ccc(F)cc1`, in test [18], the molecule was called inactive. Also, the Potency result in test [2], in test [3], in [4], in test [5], in test [6] and in test [7] was “inactive” each time. Moreover, the Potency result (with Aromatase (Homo sapiens); in test [8]; in test [9]; in test [10]; in [11]; in [12]) was “inactive” each time. The Potency result in test [13], in test [15], in test [16], in test [17] and in test [14] was “inactive” each time.
On to `O=C1c2ccccc2C(=O)N1CCc1noc(-c2ccc(CN3CCCCCC3)s2)n1`, for which, in test [18], the molecule was classed as inactive. Besides, the Potency result in test [2], in test [4], in test [7], in [8], in [11] and in test [13] was “inactive” throughout. For the same molecule, the Potency result in test [16], in test [17] and in test [14] was “inactive” throughout. Moreover, the Potency in [6] was 49.9 µM (active); in test [9] it was 6.29 µM (active); in [15] it was 6.29 µM (active).
For the molecule `CCOc1cccc(-n2cc(C(=O)N3CCN(c4cc(C(=O)O)c5ccccc5c4)CC3)nc2-c2ccc(C)cc2)c1`, the outcome in test [18] was inactive. Besides, the Potency entry (in test [7]; in the test with Aromatase (Homo sapiens); in test [8]; in test [9]; in [10]; in test [17]) was “inactive” each time. In addition, the Potency in test [13] is 18.6 µM (active); in [15] it was 9.25 µM (active).
